This is part of a sample that, as a whole, favours compounds with a hit. Of some 83,000 tested, about 20% had one in any assay.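 Negative percent growth values reflect cell death: -40 means 40% of the cells present at the start died, and -100 means all died.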 Values without a mark were called inactive. Active and inactive are the calls of the source. The calls were made as follows: active = growth percent below 10; inactive = the rest.
How the values were obtained:
Experiment in all cases: NCI-60 one-dose screen, 48 h (100 = growth as untreated, 0 = no growth, -100 = all killed)
[1] = tested on: SK-MEL-2 melanoma; settings: 10 µM unless noted
[2] = tested on: SN12C renal; settings: 10 µM unless noted
[3] = tested on: UO-31 renal; settings: 10 µM unless noted
[4] = tested on: TK-10 renal; settings: 10 µM unless noted
[5] = tested on: ACHN renal; settings: 10 µM unless noted
[6] = tested on: CAKI-1 renal; settings: 10 µM unless noted
[7] = tested on: A498 renal; settings: 10 µM unless noted
[8] = tested on: CCRF-CEM leukemia; settings: 10 µM unless noted
[9] = tested on: MOLT-4 leukemia; settings: 10 µM unless noted
[10] = tested on: SR leukemia; settings: 10 µM unless noted
[11] = tested on: RPMI-8226 leukemia; settings: 10 µM unless noted
[12] = tested on: OVCAR-8 ovarian; settings: 10 µM unless noted
[13] = tested on: OVCAR-5 ovarian; settings: 10 µM unless noted
[14] = tested on: OVCAR-4 ovarian; settings: 10 µM
[15] = tested on: SK-OV-3 ovarian; settings: 10 µM unless noted
[16] = tested on: IGROV1 ovarian; settings: 10 µM unless noted
[17] = tested on: OVCAR-3 ovarian; settings: 10 µM unless noted
[18] = tested on: HS 578T breast; settings: 10 µM unless noted
[19] = tested on: NCI/ADR-RES ovarian; settings: 10 µM unless noted
[20] = tested on: EKVX NSCLC; settings: 10 µM unless noted

SMILES	growth [1]	growth [2]	growth [3]	growth [4]	growth [5]	growth [6]	growth [7]	growth [8]	growth [9]	growth [10]	growth [11]	growth [12]	growth [13]	growth [14]	growth [15]	growth [16]	growth [17]	growth [18]	growth [19]	growth [20] [%]
COc1ccc2c(c1)C(C)Cc1c(Cl)nc(C)nc1N2C (centres undefined)	37.3%	32.6%	50.9%	44.4%	55.2%	25.4%	-5.78% (active)	14.7%	20.3%	14.6%	29.4%	24.2%	56.2%	54.9%	19.1%	55.7%	6.18% (active)	27.3%	4.74% (active)	–
CCCCCCCCCCCCCCNC(=O)Nc1ccc(Cl)c(Cl)c1	14.5%	20.2%	8.71% (active)	41.3%	9.14% (active)	10.8%	96.7%	63.7%	103%	95%	72.6%	30.5%	64.8%	24.7%	73%	–	15.5%	84.2%	-0.731% (active)	–
Cc1ncc(C(=O)Nc2ccc(CN3CCN(C)CC3)c(C(F)(F)F)c2)cc1C#Cc1c(N)ncc2ccc(C#N)cc12	39.7%	32.9%	19.3%	37%	12.3%	16.1%	6.65% (active)	38.1%	37.3%	16.1%	–	53.2%	41.2%	44.5%	–	10.4%	37.8%	26.9%	61.7%	–
Clc1ccccc1/C=N\Nc1ccccn1	92.8%	92.2%	66.8%	–	87.7%	80.2%	110%	95.1%	83.5%	90.5%	93.1%	90.1%	104%	68%	84.1%	64%	–	99.4%	91.1%	–
C=C(C)[C@@H]1CC[C@]2(C(N)=O)CC[C@]3(C)[C@H](CC[C@@H]4[C@@]5(C)C/C(=C/c6cccnc6)C(=O)C(C)(C)[C@@H]5CC[C@]43C)[C@@H]12	-47.4% [100 µM] (active)	18.5% [100 µM]	10.2% [100 µM]	23.5% [100 µM]	7.09% [100 µM] (active)	8.38% [100 µM] (active)	17.3% [100 µM]	7.08% [100 µM] (active)	2.39% [100 µM] (active)	10.7% [100 µM]	6.37% [100 µM] (active)	20.3% [100 µM]	-6.45% [100 µM] (active)	–	12.9% [100 µM]	14.9% [100 µM]	12.5% [100 µM]	25.5% [100 µM]	14.7% [100 µM]	–
COc1ccc(-c2ccc(NNC(=O)c3ccc(F)cc3)nn2)cc1OC	93.5%	57.1%	34.8%	43.7%	54.8%	17.3%	2.09% (active)	79.5%	–	51%	70.7%	66.8%	50.3%	81.8%	–	22.1%	78.6%	41.1%	65.4%	–
c1ccc(-c2nc(N3CCCNCC3)c3nc(-c4ccccc4)oc3n2)cc1	102%	-22.5% (active)	51.1%	-47.3% (active)	-53.5% (active)	40.1%	69.9%	–	0.525% (active)	0.248% (active)	-15.7% (active)	59.5%	87.9%	76.3%	–	-56% (active)	-69.8% (active)	83.6%	-11.8% (active)	–
CC(=O)Nc1ccc(C=Nc2ccc3ccccc3c2)cc1	121%	99%	98.5%	106%	118%	47.4%	108%	93%	100%	104%	101%	108%	117%	108%	109%	105%	122%	–	115%	–
N#Cc1c(Cl)nc(SCC2CO2)nc1-c1ccccc1 (centres undefined)	70.1%	95.9%	66.1%	111%	95.5%	87.9%	108%	110%	113%	89.8%	103%	51.6%	101%	103%	70.2%	–	137%	121%	108%	–
COc1ccc2nc3cc(Cl)ccc3c(Nc3ccc(O)c(CN4CCCC4)c3)c2c1	-57.6% (active)	47.8%	-46.2% (active)	10.2%	-38.9% (active)	8.96% (active)	62.3%	-6.84% (active)	0.985% (active)	0.0468% (active)	-25.2% (active)	-2.17% (active)	57.4%	-4.45% (active)	73.2%	-26.3% (active)	-32.1% (active)	–	3.27% (active)	–
Cc1cccc(C[C@H](NC(=O)Nc2ccc(Cl)cc2F)C(=O)N[C@@H]2C(=O)N3C[C@H](O)C[C@H]3C(=O)N3CCCC[C@H]3C(=O)N[C@@H](C)C(=O)N3C[C@H](C)C[C@H]3C(=O)O[C@H]2C)c1	0.151% (active)	9.57% (active)	10.3%	29.2%	–	8.12% (active)	-4.82% (active)	31%	14.7%	11%	–	13.5%	6.86% (active)	7.83% (active)	–	9.47% (active)	-26.4% (active)	10.9%	89.9%	–
N#CC1C(=O)NC(c2ccccc2[N+](=O)[O-])c2sc3c(F)cccc3c21 (centres undefined)	–	78.1%	53.8%	41.1%	65.8%	5.27% (active)	-60.7% (active)	86.9%	86.6%	67.9%	41.3%	75%	-15.1% (active)	-0.483% (active)	72.8%	0.306% (active)	-14.5% (active)	–	68.5%	64.8
CSc1cccc([N+](=O)[O-])c1	106%	86.2%	95.7%	108%	102%	101%	121%	90.3%	107%	107%	96.8%	107%	101%	–	97.8%	101%	110%	107%	109%	–
Ic1ccc2[nH]cc(SSc3c[nH]c4ccc(I)cc34)c2c1	74%	42.1%	36.6%	-13.3% (active)	16.5%	-6.92% (active)	40.7%	8.16% (active)	13.2%	13.8%	3.93% (active)	32.6%	42.7%	25.3%	-20.1% (active)	–	-9.35% (active)	65.7%	7.06% (active)	–
CCOc1ccc2sc(NS(=O)(=O)c3ccc(N)cc3)nc2c1	–	98.2%	91.2%	124%	108%	89.4%	115%	99.1%	104%	95.4%	96.5%	105%	109%	105%	101%	95.8%	115%	106%	113%	103
CC[C@]12C=CCN3CC[C@@]4(c5ccc(OC)cc5N(C)[C@H]4[C@@](O)(C(=O)OC)[C@@H]1OC(=O)CCC(=O)N[C@H](Cc1c[nH]c4ccccc14)C(=O)OC)[C@@H]32	-48.8% [100 µM] (active)	-68.7% [100 µM] (active)	-55.5% [100 µM] (active)	-38.7% [100 µM] (active)	-64.7% [100 µM] (active)	-71% [100 µM] (active)	-49.9% [100 µM] (active)	7.07% [100 µM] (active)	-12.4% [100 µM] (active)	26% [100 µM]	0.693% [100 µM] (active)	0.282% [100 µM] (active)	-58.1% [100 µM] (active)	–	-18.1% [100 µM] (active)	-38.7% [100 µM] (active)	-48.8% [100 µM] (active)	-43.8% [100 µM] (active)	-30.7% [100 µM] (active)	–

From PubChem BioAssay (NCI)
